Data as given in the supplement of paper PMC8253809.
Where “and” joins values, the source holds several entries; their conditions need not be identical. Equal values may be shown once.

How the values were obtained:
Assay in all cases: growth inhibition (% activity, log2 RLU normalised to DMSO / staurosporine); higher = more growth inhibition
Settings in all cases: 33 µM
DIPGX29 = system: DIPGX29 (H3.3 K27M diffuse intrinsic pontine glioma line)
Procedure, shortened: (§1)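 On Geltrex-coated 384-well plates, pHGG cell lines and H9-derived neural stem cells were grown with approved drugs pinned in at a single final concentration of about 33 μM, in triplicate, for 7 days at 37 °C, 5% CO2. Per-plate normalisation of log2-transformed CellTiter-Glo luminescence to % activity between solvent and positive control wells followed. Each growth-inhibition value is the median over the replicates.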

DIPGX37 = system: DIPGX37 (H3.3 K27M diffuse intrinsic pontine glioma line)
Procedure, shortened: as §1

DIPGX7 = system: DIPGX7 (H3.3 K27M diffuse intrinsic pontine glioma line)
Procedure, shortened: as §1

DIPGX9 = system: DIPGX9 (diffuse intrinsic pontine glioma line)
Procedure, shortened: as §1

HGGX39 = system: HGGX39 (paediatric high-grade glioma line)
Procedure, shortened: as §1

HGGX6 = system: HGGX6 (H3.3 G34R paediatric high-grade glioma line)
Procedure, shortened: as §1

HNSC = system: HNSC
Procedure, shortened: as §1

SUDIPGIV = system: SUDIPGIV (diffuse intrinsic pontine glioma line)
Procedure, shortened: as §1

SUDIPGVI = system: SUDIPGVI (diffuse intrinsic pontine glioma line)
Procedure, shortened: as §1

SUDIPGXIII = system: SUDIPGXIII (diffuse intrinsic pontine glioma line)
Procedure, shortened: as §1

| SMILES | growth inhibition (DIPGX29) | growth inhibition (DIPGX37) | growth inhibition (DIPGX7) | growth inhibition (DIPGX9) | growth inhibition (HGGX39) | growth inhibition (HGGX6) | growth inhibition (HNSC) | growth inhibition (SUDIPGIV) | growth inhibition (SUDIPGVI) | growth inhibition (SUDIPGXIII) |
| --- | --- | --- | --- | --- | --- | --- | --- | --- | --- | --- |
| O=S(=O)(O)CCS | -1.06% | 0.485% | -0.101% | 0.715% | -0.445% | -1.07% | 0.589% | -0.0759% | 1.78% | -0.97% |
| CCC1(c2ccccc2)C(=O)NCNC1=O | -1.25% | 0.454% | 0.246% | -0.432% | 2.69% | -0.575% | 3.35% | -1.41% | 0.425% | 0.0763% |
| Nc1nc(=O)c2c([nH]1)NC[C@H](CNc1ccc(C(=O)N[C@@H](CCC(=O)O)C(=O)O)cc1)N2C=O | 1.44% | 1.17% | 2.14% | 0.677% | 1.92% | 0.872% | 35.4% | 2.82% | -2.53% | 0.25% |
| CN(C(=O)CN(CCO)CC(=O)N(C)C(C)(C)Cc1ccccc1)C(C)(C)Cc1ccccc1 | 11.3% | 3.37% | 29% | 4.47% | 9.74% | 2.56% | 53.1% | 3.05% | 6.12% | 10.4% |
| Cc1cc(C2CCCCC2)n(O)c(=O)c1 | 68.5% and 63.3% | 7.69% and 8.51% | 54.5% and 43.2% | 68.8% and 56.5% | 8.59% and 9.1% | 67.5% and 63.6% | 81.5% and 63.9% | 13.4% and 8.52% | -4.21% and -2.85% | 21.3% and 10.6% |
| O=C(O)c1ccc(NC(=O)[C@H](Cc2ccc(O)cc2)NC(=O)c2ccccc2)cc1 | -3.5% | -1.5% | -2.53% | -1.13% | -2.55% | -0.845% | -2.41% | -2.35% | 0.761% | -0.558% |
| Clc1ccccc1C(c1ccccc1)(c1ccccc1)n1ccnc1 | 3.31% | 0.662% | 3.85% | 6.07% | 16.9% | 14.3% | 31.3% | 26.9% | 2.55% | 42.1% |
| CN1[C@@H]2CC[C@H]1C[C@@H](OC(c1ccccc1)c1ccccc1)C2 | 4.24% | -1.03% | 6.35% | 2.77% | 6.58% | 5% | 9.97% | 2.1% | 3.58% | 0.606% |
| C[C@H](CCC(=O)O)[C@H]1CC[C@H]2[C@@H]3CC[C@@H]4C[C@H](O)CC[C@]4(C)[C@H]3CC[C@]12C | -0.532% | -0.978% | -2.9% | -2.11% | 0.371% | -1.49% | -2.18% | -1.6% | -1.83% | 1.26% |
| Cc1cn(C2C=CC(CO)O2)c(=O)[nH]c1=O (stereo not given) | 0.293% | -1.7% | -0.477% | 0.481% | -0.264% | -0.492% | 1.41% | -1.27% | 1% | 0.705% |
| CO/N=C(\C(=O)N[C@@H]1C(=O)N2C(C(=O)OCOC(=O)C(C)(C)C)=C(/C=C\c3scnc3C)CS[C@H]12)c1csc(N)n1 | -0.112% | 1.84% | 0.192% | -1.35% | 1.82% | -1.1% | 0.492% | 0.557% | 0.818% | -0.304% |
| NS(=O)(=O)c1cc(Cl)c(Cl)c(S(N)(=O)=O)c1 | -2.92% | -0.619% | 1.34% | -2.39% | -1.33% | -5.6% | 21.2% | -2.27% | -8.85% | 2.33% |
| CN(C)CCCC1(c2ccc(F)cc2)OCc2cc(C#N)ccc21 (stereo not given) | 1.68% | 3.31% | 3.03% | 1.7% | 2.63% | 3.21% | -0.115% | 1.18% | 1.71% | 0.506% |
| C[C@@]12C[C@@]3(O)O[C@@H](O1)[C@]1(COC(=O)c4ccccc4)[C@H]3C[C@@]12O[C@@H]1O[C@H](CO)[C@@H](O)[C@H](O)[C@H]1O | -0.664% | 0.987% | -0.876% | 1.21% | -0.682% | 1.84% | -1.36% | -1.25% | 0.677% | -13.1% |
| CN(C)CCc1c[nH]c2ccc(Cn3cncn3)cc12 | -0.697% | 0.65% | -0.925% | 0.553% | 1.2% | 1.15% | -1.13% | -0.297% | 1.51% | -0.819% |
| CN(C)[C@@H](CCOc1cccc2ccccc12)c1ccccc1 | 10.6% | 0.861% | 6% | 3.36% | 5.09% | 0.0424% | 67.5% | 3.4% | -2.24% | 0.415% |
| COCCCC/C(=N\OCCN)c1ccc(C(F)(F)F)cc1 | 1.49% | 4.31% | 1.46% | 3.17% | 4.47% | -0.782% | -3.83% | 2.23% | 0.798% | 2.91% |

| SMILES | growth inhibition (DIPGX29) | growth inhibition (DIPGX37) | growth inhibition (DIPGX7) | growth inhibition (DIPGX9) | growth inhibition (HGGX39) | growth inhibition (HGGX6) | growth inhibition (HNSC) | growth inhibition (SUDIPGIV) | growth inhibition (SUDIPGVI) | growth inhibition (SUDIPGXIII) |
| --- | --- | --- | --- | --- | --- | --- | --- | --- | --- | --- |
| Cc1[nH]c(=O)c(C#N)cc1-c1ccncc1 | 1.05% | 4.4% | 1.37% | 1.64% | 3.34% | -0.118% | 3.65% | 2.63% | 4.48% | -1.25% |
| Cc1nc(-c2ccc(OCC(C)C)c(C#N)c2)sc1C(=O)O | 0.052% | -0.105% | 1.2% | 1.34% | 2.02% | 3.15% | -1.07% | -0.558% | -0.306% | 1.95% |
| C[C@]12C=CC(=O)C=C1CC[C@@H]1[C@@H]2[C@@H](O)C[C@@]2(C)[C@H]1CC[C@]2(O)C(=O)CO | 0.548% | 0.082% | -0.697% | 2.79% | 1.22% | -0.621% | 1.3% | -0.906% | 1.51% | 0.983% |
| CN(C)CCOC(C)(c1ccccc1)c1ccccn1 (stereo not given) | -1.53% | -0.506% | 0.0494% | -1.25% | 0.245% | -0.355% | -1.65% | -0.218% | -0.777% | 0.1% |
| c1ccc(-c2ccc(C(c3ccccc3)n3ccnc3)cc2)cc1 (stereo not given) | 3.65% | 2.9% | 5.02% | 5.27% | 9.63% | 5.19% | 11.5% | 13.7% | 2.63% | -0.141% |
| CCOc1cc(CC(=O)N[C@@H](CC(C)C)c2ccccc2N2CCCCC2)ccc1C(=O)O | 0.598% | -0.0763% | 1.67% | -0.0677% | 0.171% | -1.18% | -2.28% | -0.496% | -6.9% | -1.55% |
| Nc1nc(CC(=O)Nc2ccc(CCNC[C@H](O)c3ccccc3)cc2)cs1 | 0.527% | 0.899% | -0.176% | 0.63% | 1.04% | -0.0848% | -1.35% | -0.627% | 0.0605% | 0.226% |
| N#C[C@@H]1C[C@@H]2C[C@@H]2N1C(=O)[C@@H](N)C12CC3CC(CC(O)(C3)C1)C2 | 2.2% | 1.41% | 1.21% | 0.435% | 5.53% | 2.65% | 8.15% | 7.37% | 2.7% | 7.88% |
| C#C[C@]1(OC(C)=O)CC[C@H]2[C@@H]3CCC4=C[C@@H](OC(C)=O)CC[C@@H]4[C@H]3CC[C@@]21C | 0.289% | 0.452% | -1.67% | 1.3% | -0.196% | 0.0724% | 1.57% | -1.23% | 1.15% | 1.62% |
| CC(=O)OCC(=O)[C@@]1(O)CC[C@H]2[C@@H]3CCC4=CC(=O)CC[C@]4(C)[C@H]3C(=O)C[C@@]21C | -5.36% | -1.7% | -1.09% | -3.1% | -6.61% | -4.47% | 6.87% | -5.64% | -7.69% | -0.171% |
| CC(=O)Nc1ncc([N+](=O)[O-])s1 | -0.525% | -1.35% | -1.25% | -0.952% | 1.46% | 1.88% | -5.25% | -1.68% | -0.127% | 11.8% |
| O=c1[nH]c(=O)n([C@H]2C[C@H](O)[C@@H](CO)O2)cc1C(F)(F)F | -1.08% | 0.535% | -1.11% | 5.19% | 8.23% | -0.706% | 57.7% | 13.1% | -3.24% | 2.3% |
| Cc1cccn2c(=O)c(-c3nnn[nH]3)cnc12 | 0.15% | -1.28% | -0.946% | 0.426% | 1.29% | -0.465% | -1.69% | -0.133% | 0.709% | 1.3% |
| CCOC(=O)C1=C(C)NC(C)=C(C(=O)OC)C1c1cccc([N+](=O)[O-])c1 (stereo not given) | -2.41% | 0.972% | 1.75% | -2.12% | 0.389% | -2.9% | 37.3% | -0.292% | -8.45% | 2.39% |
| CCc1cc(C(N)=S)ccn1 | -2.89% | -1.22% | -0.907% | -2.73% | -1.46% | -1.03% | -5.37% | -0.99% | -3.57% | -0.39% |
| O=NO | 0.973% | 1.57% | -0.944% | 0.322% | 0.656% | 1.76% | -0.386% | -0.178% | 1.15% | -0.00307% |
| CCn1cc(C(=O)O)c(=O)c2cc(F)c(N3CCNC(C)C3)c(F)c21 (stereo not given) | -4.04% | -2.84% | -0.94% | -2.66% | -4.99% | -5.88% | 9.04% | -2.28% | -4.26% | 1.13% |
